The panel holds about 79,000 compounds, 15% with a hit somewhere; the sample as a whole holds those more often. Unmarked numbers belong to inactive results. The source made the active and inactive calls. No stated cut-off is given here; in the data, active means growth inhibition above about 70%; inactive means the rest.
Assay: NCI Yeast Anticancer Drug Screen. Data for the mgt1 strain (AID 153)
Settings: S. cerevisiae mgt1 mutant growth inhibition, active compounds read high
Method: Growth inhibition of yeast strains with defined genetic alterations is measured as a screen for potential anti-cancer activity. Selected strains with alterations in DNA damage repair or cell cycle control were exposed to compounds and growth inhibition was measured relative to vehicle treated controls. The strain used in this assay is mgt1

| SMILES | growth inhibition (at 1.2 µM) | growth inhibition (at 3.7 µM) | growth inhibition (at 11.0 µM) | growth inhibition (at 33.0 µM) | growth inhibition (at 100.0 µM) |
| --- | --- | --- | --- | --- | --- |
| CCOC(=O)c1ccc(NC(=O)O/N=C(/Cl)C(C)C)cc1 | -3% | -7% | -5% | 73% (active) | 99% (active) |
| CCOC(=O)[C@H]1Nc2ccc(OC)cc2C2c3ccccc3CC21 (stereo not given in full) | -40% | -46% | -46% | 28% | 83% (active) |
| Cc1cc(NCCCCCCCCNc2cc(C)nc3cc(N)ccc23)c2ccc(N)cc2n1 | -72% | -79% | 80% (active) | 98% (active) | 95% (active) |
| Cc1ccc2nc(-c3cccc([N+](=O)[O-])c3)oc(=O)c2c1 | -29% | -25% | -25% | -26% | -18% |
| CC(=O)OC1CCC2(C)C(=CC(C3C=C4CC(OC(C)=O)CCC4(C)C4=C3C3CC5OC6(CCC(C)CO6)C(C)C5C3(C)CC4)C3=C2CCC2(C)C3CC3OC4(CCC(C)CO4)C(C)C32)C1 (stereo not given) | 1% | -3% | -2% | 24% | 83% (active) |
| S=c1sc2c(s1)SCCS2 | -2% | -1% | 18% | -14% | 5% |
| CN(C)CCNC(=O)c1cccc2cc([N+](=O)[O-])ccc12 | -1% | 4% | 33% | 78% (active) | 92% (active) |
| Clc1ccc(NCNC2Nc3ccccc3N2)cc1Cl | -4% | -3% | 4% | 85% (active) | 99% (active) |

— PubChem BioAssay (NCI)
